Reference: PubChem BioAssay (Tox21)
Results filed as inconclusive are left out. Active and inactive are the calls of the source. Unless noted, calls follow the shape of the dose curve; as a rule, active = well fitted curve in the direction sought with a large enough effect in the repeat runs; inconclusive = weak or mixed curves; inactive = no such curve, though single readings can be large; an effect the other way counts as inactive or inconclusive.

How the values were obtained:
[1] = qHTS assay for small molecules that induce genotoxicity in human embryonic kidney cells expressing luciferase-tagged ATAD5 (AID 651632); also: nearly all actives have a fitted effect of over 15% in size
Procedure, shortened: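 HEK293T cells carrying a luciferase reporter tagged to ATAD5 were exposed to compound or DMSO vehicle for 16 hr at 37C, 5% CO2. Amplite was added, and after 30 min at room temperature luciferase activity was read as a marker of ATAD5 induction.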

[2] = qHTS assay for small molecule agonists of the p53 signaling pathway - cell viability (AID 651633; calls by dose curve; also: series mostly up to about 83 µM; nearly all actives have a fitted effect of over 30% in size)
Procedure, shortened: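 p53RE-bla cells, seeded at 4,000 per well and rested 5 h at 37 C/5% CO2, received compounds in DMSO for 16 h at 37 C. CellTiter-Glo was then added, and luminescence was read after 30 min at room temperature to gauge cytotoxicity.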

[3] = qHTS assay for small molecules that induce genotoxicity in human embryonic kidney cells expressing luciferase-tagged ATAD5 - cell viability (AID 651634; calls by dose curve; also: nearly all actives have a fitted effect of over 25% in size)
Procedure, shortened: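 HEK293T cells expressing luciferase-tagged ATAD5 were exposed to compound or DMSO for 15.5 hr at 37C, 5% CO2. Viability was then read as live-cell protease activity by CellTiter-Fluor fluorescence after 30 min at 37C.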

[4] = qHTS assay for small molecule disruptors of the mitochondrial membrane potential - cell viability (AID 720634; calls by dose curve;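 also: human HepG2 liver cancer cells; series mostly up to about 83 µM; nearly all actives have a fitted effect of over 20% in size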)
Procedure, shortened: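 HepG2 cells seeded overnight at 37 C, then exposed to compound or DMSO for 1 hr at 37 C, 5% CO2. m-MPI dye added, then CellTiter-Glo for 30 min at room temperature; viability read as ATP luminescence.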

[5] = qHTS assay for small molecule disruptors of the mitochondrial membrane potential (AID 720635)
Procedure, shortened: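 HepG2 cells (2,000/well) attached overnight at 37C, then took compound for 1 hr at 37C, 5% CO2. Mito-MPS dye was added for 30 min; fluorescence was read at 490/535 nm (monomers) and 540/590 nm (aggregates).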

[6] = qHTS assay to test for compound auto fluorescence at 590 nm (red) in HepG2 cells (AID 720674)
Procedure, shortened: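 Rose Bengal sodium served as the red fluorophore standard. HepG2 monolayers (overnight attachment, MEM with 10% FBS) were exposed to test compounds for 1 hr at 37 C and read at Ex 540/Em 590 nm.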

[7] = qHTS assay to test for compound auto fluorescence at 535 nm (green) in HepG2 cells (AID 720675)
[8] = qHTS assay to test for compound auto fluorescence at 460 nm (blue) in HEK293 cells (AID 720678)
Procedure, shortened: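 Auto fluorescence in the blue band was quantified as triamterene equivalency. HEK293 cells were seeded at 2,000/well, dosed after a 4-5 hr attachment, and kept overnight at 37C before the 405/460 nm reading.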

[9] = qHTS assay to test for compound auto fluorescence at 590 nm (red) in HEK293 cells (AID 720679)
Procedure, shortened: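 Autofluorescence equivalency to Rose Bengal sodium, 540/590nm, in HEK293 cells exposed overnight to 23 nL compound per well.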

[10] = qHTS assay to test for compound auto fluorescence at 535 nm (green) in HEK293 cells (AID 720680)
[11] = qHTS assay to test for compound auto fluorescence at 460 nm (blue) in HEK293 cell free culture (AID 720681)
Procedure, shortened: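 Test compounds were pinned into cell-free culture medium (DMEM with 10% FBS) and fluorescence was read directly at Ex/Em 405/460 nm. Signals were expressed as fluorescence equivalents of triamterene, with DMSO vehicle as control.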

[12] = qHTS assay to test for compound auto fluorescence at 535 nm (green) in HEK293 cell free culture (AID 720682)
Procedure, shortened: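 Compounds were pin-transferred into cell-free DMEM with 10% FBS, and green fluorescence was read at excitation 485 nm and emission 535 nm. Intensities were expressed as fluorescein-equivalent values.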

[13] = qHTS assay to test for compound auto fluorescence at 590 nm (red) in HEK293 cell free culture (AID 720683)
Procedure, shortened: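 Tox21 10K library compounds were pinned into cell-free DMEM with 10% FBS and fluorescence was read at excitation 540 nm. Activity is expressed as Rose Bengal sodium equivalency.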

[14] = qHTS assay to test for compound auto fluorescence at 590 nm (red) in HepG2 cell free culture (AID 720684)
Procedure, shortened: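 Measured in medium alone (MEM containing 10% FBS) following pintool addition of compound; emission at 590 nm with 540 nm excitation, referenced to Rose Bengal sodium.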

[15] = qHTS assay to test for compound auto fluorescence at 460 nm (blue) in HepG2 cell free culture (AID 720685)
Procedure, shortened: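 Compound (23 nL) or DMSO pinned into cell-free MEM with 10% FBS; blue fluorescence read at 405/460 nm excitation/emission, expressed as auto-fluorescence equivalency to triamterene.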

[16] = qHTS assay to test for compound auto fluorescence at 535 nm (green) in HepG2 cell free culture (AID 720686)
[17] = qHTS assay to test for compound auto fluorescence at 460 nm (blue) in HepG2 cells (AID 720687)
Procedure, shortened: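 Cells (2,000/well in MEM with 10% FBS) attached overnight at 37 C, then were exposed to compound or DMSO for 1 hr at 37 C, 5% CO2. Fluorescence read at Ex/Em 405/460 nm, expressed as triamterene-equivalent signal.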

[18] = target: Glucocorticoid receptor (Homo sapiens) (UniProt P04150); assay: qHTS assay to identify small molecule agonists of the glucocorticoid receptor (GR) signaling pathway (AID 720691; active = well fitted activation curve with a large enough effect in the signal ratio in the repeat runs, not every such curve was filed as active; the % refers to the signal ratio)
Glucocorticoid receptor (Homo sapiens), sequence (P04150 whole entry, looked up): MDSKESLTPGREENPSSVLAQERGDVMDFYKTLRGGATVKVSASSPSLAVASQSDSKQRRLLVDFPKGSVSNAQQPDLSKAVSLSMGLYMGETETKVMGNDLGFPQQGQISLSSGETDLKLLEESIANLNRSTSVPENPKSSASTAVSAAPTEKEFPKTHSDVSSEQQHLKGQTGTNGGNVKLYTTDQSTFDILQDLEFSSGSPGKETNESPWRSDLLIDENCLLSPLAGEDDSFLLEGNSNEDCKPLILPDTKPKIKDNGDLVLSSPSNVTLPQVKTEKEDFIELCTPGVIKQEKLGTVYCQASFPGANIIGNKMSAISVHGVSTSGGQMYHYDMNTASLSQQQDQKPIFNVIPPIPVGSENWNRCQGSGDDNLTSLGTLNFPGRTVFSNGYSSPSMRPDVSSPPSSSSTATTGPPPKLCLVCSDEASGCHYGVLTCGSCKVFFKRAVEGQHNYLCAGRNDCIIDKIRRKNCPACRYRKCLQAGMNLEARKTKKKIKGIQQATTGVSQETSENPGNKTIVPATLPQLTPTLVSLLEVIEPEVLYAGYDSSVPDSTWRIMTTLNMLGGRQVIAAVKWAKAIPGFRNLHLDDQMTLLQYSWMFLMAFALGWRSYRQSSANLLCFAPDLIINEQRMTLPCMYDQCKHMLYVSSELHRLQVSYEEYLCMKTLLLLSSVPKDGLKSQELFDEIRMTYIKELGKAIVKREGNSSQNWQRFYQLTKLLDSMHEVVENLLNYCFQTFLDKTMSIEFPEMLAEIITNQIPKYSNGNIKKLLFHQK
Procedure, shortened: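 GR-bla HeLa cells (beta-lactamase reporter under glucocorticoid response element) were plated 4 h at 37 C/5% CO2, given compounds in DMSO, and incubated 18 h at 37 C. LiveBLAzer B/G FRET substrate was added for 2 h at room temperature, then fluorescence intensity read.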

[19] = target: Glucocorticoid receptor (Homo sapiens) (UniProt P04150); assay: qHTS assay to identify small molecule antagonists of the glucocorticoid receptor (GR) signaling pathway (AID 720692; active = well fitted inhibition curve with a large enough effect in the signal ratio in the repeat runs, not every such curve was filed as active; the % refers to the signal ratio)
Procedure, shortened: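 GR-bla HeLa cells (beta-lactamase reporter under glucocorticoid response element) were pre-plated 4 h at 37 C, treated with compounds plus 5 nM dexamethasone (final) for 18 h, then read by LiveBLAzer B/G FRET fluorescence after 2 h.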

[20] = qHTS assay for small molecule agonists of the p53 signaling pathway (AID 651631; calls by dose curve; also: nearly all actives have a fitted effect of over 15% in size)
Procedure, shortened: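 Readout was fluorescence from the LiveBLAzer FRET substrate, applied for 2 h at room temperature after 16 h compound exposure at 37 °C. Cells were the p53RE-bla HCT-116 line, with beta-lactamase driven by p53 response elements.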

Measured: Potency

CC(CC(=O)Cl)CC(C)(C)C (centres undefined)
not listed: [18] | [19] | [20]
inactive: all other assays above

O=Cc1ccccc1S(=O)(=O)O
not listed: [14] | [15] | [20]
inactive: all other assays above

CCCCCCC(=O)c1ccccc1
not listed: [16] | [18] | [19] | [20]
inactive: all other assays above

Cc1cc(O)c(Cl)cc1C
not listed: [2] | [5] | [16]
inactive: all other assays above

Cc1ccc2ccccc2n1
not listed: [1] | [2] | [19]
inactive: all other assays above

C=C(C)C(=O)OCCOC1CC2CC1C1C=CCC21 (centres undefined)
not listed: [2] | [5] | [12] | [15] | [18] | [19]
inactive: all other assays above

O=S(=O)(O)c1cc(I)c(O)c2ncccc12
not listed: [14] | [18] | [19] | [20]
inactive: all other assays above
